Results from PubChem BioAssay (NCATS).
Inconclusive results are not listed. Calls of active or inactive are those of the source. Calls follow the shape of the dose curve; as a rule, active = well fitted curve in the direction sought with a large enough effect; inconclusive = small, poorly fitted or top-dose-only effect, or another doubt; inactive = no such curve, though single readings can be large; an effect the other way counts as inactive or inconclusive.

How the values were obtained:
[1] = target: Phospholipid hydroperoxide glutathione peroxidase GPX4 (Homo sapiens) (UniProt P36969); assay: Primary qHTS Assay for Inhibitors of Recombinant Selenoprotein Glutathione Peroxidase 4 (GPX4) (AID 1845192); also: nearly all actives have a fitted effect of over 65% in size; as to activity change, negative = inhibition: series mostly up to about 50 µM; % is scaled to controls: 0 for no effect and ±100 for the full control effect
Phospholipid hydroperoxide glutathione peroxidase GPX4 (Homo sapiens), sequence (P36969 whole entry, looked up): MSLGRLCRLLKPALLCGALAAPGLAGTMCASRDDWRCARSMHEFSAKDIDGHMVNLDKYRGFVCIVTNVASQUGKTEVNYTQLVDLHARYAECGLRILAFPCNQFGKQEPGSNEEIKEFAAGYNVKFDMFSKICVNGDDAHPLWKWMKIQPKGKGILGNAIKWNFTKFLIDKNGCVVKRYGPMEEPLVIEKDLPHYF
Outline: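 GR-coupled readout: 100 nM GR, 1 mM GSH, 0.5 mM NADPH; NADPH fluorescence (ex 340/em 450 nm) read at t=0 and after 15 min RT. GPX4 200 nM, preincubated 30 min with compound; substrate 0.5 mM CHP.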

[2] = target: Luciferin 4-monooxygenase (Photinus pyralis) (UniProt P08659); assay: Primary firefly luciferase (FLuc) qHTS assay for identification of artifact compounds. (AID 1845220); also: nearly all actives have a fitted effect of over 60% in size; also: potency is read from the fitted curve at half-maximal effect;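 as to activity change, negative = inhibition: series mostly up to about 54 µM; plate controls were DMSO vehicle for no effect and no enzyme for full effect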
Outline: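 qHTS, 15 min compound preincubation with substrate (10 uM luciferin, 10 uM ATP) at RT, then 10 nM FLuc; 5 min; luminescence; % inhibition vs no-enzyme/DMSO controls, 4-parameter Hill fit.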

[3] = Primary fluorescence-based thiol-reactive (MSTI) qHTS assay for identification of artifact compounds. (AID 1845221); also: nearly all actives have a fitted effect of over 65% in size; also: potency is read from the fitted curve at half-maximal effect;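 as to activity change, negative = thiol reactive: series mostly up to about 54 µM; thiol-reactive compounds lower the probe fluorescence signal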
Outline: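 One-hour, room-temperature, dark incubation of compound with 4 uM MSTI in PBS (pH 7.4, 2% DMSO) precedes a fluorescence read at 525 nm excitation, 598 nm emission; Hill-equation fitting yields concentration-response values.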

[4] = system: Nanoluciferase (engineered Oplophorus gracilirostris luciferase); assay: Primary Nanoluciferase (NLuc) qHTS assay for identification of artifact compounds. (AID 1845222); also: potency is read from the fitted curve at half-maximal effect;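 as to activity, negative = inhibition: series mostly up to about 54 µM; 0% = DMSO and -100% = no enzyme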
Outline: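 Luminescence read-out of secreted NLuc in S16 cell conditioned medium (1:55); compounds tested with 15 min RT preincubation, then Nano-Glo substrate 1:100, 5 min. % inhibition vs no-enzyme and DMSO controls, 4-parameter Hill fit.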

CC[C@H](C)[C@H](NC(=O)[C@H]([C@@H](C)CC)N(C)C(C)=O)C(=O)N[C@H](C(=O)N[C@@H](CC(C)C)C(=O)[C@@]1(C)CO1)[C@@H](C)O
inactive: Potency [1] | Potency [2] | Potency [3] | Potency [4]

COc1c/c(=C2\C=c3ccccc3=N2)[nH]/c1=C\c1[nH]c(C)cc1C
active: Potency [2] 3.38 µM | Potency [3] 1.19 µM | Potency [4] 10.7 µM
inactive: Potency [1]

CC(=O)OC1C(OC(=O)c2ccccc2)C2C(C)(C)CC(=O)CC2(C)C23CCC(C)(C2)C(O)CC13 (stereo not given)
inactive: Potency [1] | Potency [2] | Potency [3] | Potency [4]

CC1(C)CCC2(C(=O)OC3OC(CO)C(O)C(O)C3O)CCC3(C)C(=CCC4C5(C)CCC(O)C(C)(C(=O)O)C5CCC43C)C2C1O (stereo not given)
inactive: Potency [1] | Potency [2] | Potency [3] | Potency [4]

CC(=O)N1CCN(Cc2ccc([C@H](C)Nc3nccc(N4C(=O)OC[C@@H]4C(C)C)n3)cc2)CC1
inactive: Potency [1] | Potency [2] | Potency [3] | Potency [4]

COc1cc(N2CCOCC2)ccc1Nc1ncc(Cl)c(Nc2ccccc2NS(C)(=O)=O)n1
inactive: Potency [1] | Potency [2] | Potency [4]
active: Potency [3] 1.34 µM

O=C(O)[C@H](Cc1ccc(Nc2nccc3ccncc23)cc1)NC1=C(Br)C(=O)C12CCCCC2
inactive: Potency [1] | Potency [2] | Potency [3] | Potency [4]

CC(C)S(=O)(=O)N[C@H]1CCOC[C@@H]1c1ccc(-c2ccc(C#N)s2)cc1
inactive: Potency [1] | Potency [2] | Potency [3] | Potency [4]

CN1CCc2nc(C(=O)N[C@@H]3C[C@@H](C(=O)N(C)C)CC[C@@H]3NC(=O)C(=O)Nc3ccc(Cl)cn3)sc2C1
inactive: Potency [1] | Potency [2] | Potency [3] | Potency [4]

CC1OC(OC2C(CO)OC(OCC3OC(OC(=O)C45CCC(C)(C)CC4C4=CCC6C7(C)CCC(OC8OC(CO)C(O)C(OC9OC(CO)C(O)C(O)C9O)C8O)C(C)(C)C7CCC6(C)C4(C)CC5)C(O)C(O)C3O)C(O)C2O)C(O)C(O)C1OC1OC(CO)C(O)C(O)C1O (stereo not given)
inactive: activity change, negative = inhibition [1] -8.53% [at 9.73 µM] | activity change, negative = inhibition [2] -3.46% [at 11.6 µM] | activity change, negative = thiol reactive [3] 208% [at 11.5 µM] | activity, negative = inhibition [4] 1.03% [at 11.6 µM]

C/C=C/C=C/C(O)=C1\C(=O)[C@]2(C)C3C(C(=O)CC/C=C/C)=C(O)C4(C)C1[C@]1(C)O[C@@]4(O)[C@@]3(C)O[C@@]12O
active: Potency [3] 4.62 µM
inactive: Potency [1] | Potency [2] | Potency [4]

CC1OC(OC2CCC3(C)C(CCC4(C)C3CC=C3C5CC(C)(C)CCC5(C(=O)OC5OC(CO)C(O)C(O)C5O)CCC34C(=O)O)C2(C)C)C(O)C(O)C1O (stereo not given)
inactive: Potency [1] | Potency [2] | Potency [3] | Potency [4]

CC(C)C(NC(=O)c1ccc2ccccc2n1)C(=O)NC(CC(=O)O)C(=O)COc1c(F)cccc1F (stereo not given)
inactive: Potency [1] | Potency [2] | Potency [3]

CC1OC(OCC2OC(OC3CCC4(C)C(CCC5(C)C4CC=C4C6CC(C)(C)CCC6(C(=O)OC6OC(CO)C(O)C(O)C6O)CCC45C)C3(C)CO)C(O)C(O)C2O)C(O)C(O)C1O (stereo not given)
inactive: Potency [1] | activity change, negative = inhibition [2] -1.2% [at 11.6 µM] | activity change, negative = thiol reactive [3] 188% [at 11.5 µM] | activity, negative = inhibition [4] 0% [at 11.6 µM]

O=C(CCc1ccccc1)N1CCC(O)(Cn2cnc3cc(Cl)ccc3c2=O)CC1
inactive: Potency [1] | Potency [2] | Potency [3] | Potency [4]

C[C@H]1C(=O)N2c3ccccc3[C@@]3(O)C[C@@H]4C(=O)N[C@](C)(c5nc6ccccc6c(=O)n54)N1[C@@H]23
inactive: Potency [1] | Potency [2] | Potency [3] | Potency [4]

CCOCCOC(=O)/C=C/c1ccc(OC)cc1
inactive: Potency [1]

CC(C)(C)NC(=O)[C@@H](c1cccnc1)N(C(=O)c1ccco1)c1ccc(C(C)(C)C)cc1
inactive: Potency [1] | Potency [2] | Potency [3]

C/C=C1\[C@H](O[C@@H]2O[C@H](CO)[C@@H](O)[C@H](O)[C@H]2O)OC=C(C(=O)OC)[C@H]1CC(=O)OC[C@H]1O[C@@H](OCCc2ccc(O)cc2)[C@H](O)[C@@H](O)[C@@H]1O
inactive: Potency [1] | Potency [2] | Potency [4]
active: Potency [3] 2.24 µM

CC(C)CC1NC(=O)C(C)NC(=O)C(CC(C)C)OC(=O)CCCNC1=O (stereo not given)
inactive: Potency [1] | Potency [2] | Potency [3] | Potency [4]

C/C=C/C=C/C=C/C(=O)OC1C=C(C=O)C(O)(C(=O)O)C2(C)CCCC(C)(C)C12 (stereo not given)
active: Potency [3] 5.82 µM
inactive: Potency [1] | Potency [2]

CC1(C=O)CC[C@]2(C(=O)O[C@@H]3O[C@H](CO)[C@@H](O)[C@H](O)[C@H]3O)CC[C@]3(C)C(=CCC4[C@@]5(C)C[C@H](O)[C@H](O[C@@H]6OC[C@@H](O)[C@H](O)[C@H]6O)[C@@](C)(CO)C5CC[C@]43C)C2C1 (stereo not given in full)
inactive: Potency [1] | outcome [2] inactive [at 11.6 µM] | activity change, negative = thiol reactive [3] 182% [at 11.5 µM] | activity, negative = inhibition [4] 2.01% [at 11.6 µM]

COC(=O)C12C(=O)C(C)=C(O)C1(C)C(C)=CC1C3(CO)CCC(O)C(C)(C)C3CCC12C (stereo not given)
inactive: Potency [1] | Potency [2] | Potency [3]

C=CC(=O)Nc1cccc(Nc2nc(Nc3ccc(N4CCN(C(C)=O)CC4)cc3OC)ncc2C(F)(F)F)c1
active: Potency [3] 2.99 µM
inactive: Potency [1] | Potency [2]

C[C@@H]1O[C@@H](O[C@H]2[C@H](OC(=O)[C@]34CCC(C)(C)C[C@H]3C3=CCC5[C@@]6(C)CC[C@H](O[C@@H]7O[C@H](C(=O)O)[C@@H](O)[C@H](O)[C@H]7O[C@@H]7O[C@H](CO)[C@H](O)[C@H](O)[C@H]7O)[C@@](C)(C=O)C6CC[C@@]5(C)[C@]3(C)C[C@H]4O)O[C@H](C)[C@H](O[C@@H]3O[C@H](C)[C@H](O)[C@H](O)[C@H]3O)[C@@H]2O)[C@H](O)[C@H](O)[C@H]1O[C@@H]1OC[C@@H](O)[C@H](O[C@@H]2O[C@H](CO)[C@@H](O)[C@H](O)[C@H]2O)[C@H]1O (stereo not given in full)
inactive: outcome [1] inactive [at 9.73 µM] | outcome [2] inactive [at 6.45 µM] | activity change, negative = thiol reactive [3] 292% [at 6.41 µM] | activity, negative = inhibition [4] 4.73% [at 6.45 µM]

C=CC1C(OC2OC(CO)C(O)C(O)C2O)OC=C(C(=O)OC)C1CC1CC(=O)CC(CCc2ccc(O)cc2)O1 (stereo not given)
inactive: Potency [1] | Potency [2] | Potency [3] | Potency [4]

C[C@@H]1CC[C@]2(C(=O)O[C@@H]3O[C@H](CO)[C@@H](O)[C@H](O)[C@H]3O)CC[C@]3(C)C(=CCC4[C@@]5(C)C[C@@H](O)[C@H](O)[C@@](C)(C(=O)O[C@H]6[C@H](O)C[C@@]7(C)C(CC[C@]8(C)C7CC=C7[C@H]9[C@](C(=O)O[C@@H]%10O[C@H](CO)[C@@H](O)[C@H](O)[C@H]%10O)(CC[C@@H](C)[C@@]9(C)O)CC[C@]78C)[C@@]6(CO)C(=O)O)C5CC[C@]43C)[C@@H]2[C@]1(C)O (stereo not given in full)
inactive: activity change, negative = inhibition [1] -0.473% [at 9.73 µM] | activity change, negative = inhibition [2] 0.17% [at 11.6 µM] | activity change, negative = thiol reactive [3] -3.19% [at 11.5 µM] | activity, negative = inhibition [4] -2.05% [at 11.6 µM]

O=C(c1cccc(Cl)c1F)N1CCN(Cc2cccc(Nc3nccs3)n2)CC1
inactive: Potency [1] | Potency [2] | Potency [3] | Potency [4]

CCN1CCN(Cc2ccc(Nc3ncc(F)c(-c4cc(F)c5nc(C)n(C(C)C)c5c4)n3)nc2)CC1
inactive: Potency [1] | Potency [2] | Potency [3] | Potency [4]

COc1cc(C(=O)NC2CCN(C)CC2)c(F)cc1Nc1ncc2c(n1)N(C1CCCC1)CC(F)(F)C(=O)N2C
inactive: Potency [1] | Potency [2] | Potency [3] | Potency [4]

O=C(O)c1cc(I)ccc1NC(=O)[C@H](Cc1ccccc1)NCc1ccccc1
inactive: Potency [1] | Potency [2] | Potency [3]

CC1(C)CC[C@]2(C(=O)O[C@@H]3O[C@H](CO)[C@@H](O)[C@H](O)[C@H]3O)CC[C@]3(C)C(=CCC4[C@@]5(C)C[C@@H](O)[C@H](O)[C@](C)(C=O)C5CC[C@]43C)[C@@H]2[C@@H]1O (stereo not given in full)
active: Potency [3] 3.98 µM
inactive: Potency [1] | Potency [2] | Potency [4]

CCC1C(=O)N(C)c2cnc(Nc3ccc(C(=O)NC4CCC(N5CCN(CC6CC6)CC5)CC4)cc3OC)nc2N1C(C)C (stereo not given)
inactive: Potency [1] | Potency [2] | Potency [3] | Potency [4]

CC(C)C(CO)Nc1nc(Nc2ccc(C(=O)O)c(Cl)c2)c2ncn(C(C)C)c2n1 (stereo not given)
inactive: Potency [1] | Potency [2] | Potency [3]

CC1=CC(=O)[C@H]2C(C)(C)CCC[C@]2(C)[C@@]1(O)CO
inactive: Potency [1] | Potency [2] | Potency [3] | Potency [4]

CC[C@]1(O)CC2CN(CCc3c([nH]c4ccccc34)[C@@](C(=O)OC)(c3cc4c(cc3OC)N(C=O)[C@H]3[C@@](O)(C(=O)OC)[C@H](OC(C)=O)[C@]5(CC)C=CCN6CC[C@]43[C@@H]65)C2)C1 (stereo not given in full)
inactive: Potency [1] | Potency [2] | Potency [3] | Potency [4]

C=C1C[C@]23C[C@H]1CC[C@H]2[C@]1(C)CCC[C@@](C)(C(=O)O)[C@H]1[C@@H]3C(=O)O
inactive: Potency [1] | Potency [2] | Potency [3] | Potency [4]

COc1c2c(c(C)c3c1C(=O)OC3)OC1(C)CC(O)C34OC(OC)(CC(OC(C)=O)C3(C)C1C2)OC4(C)C (stereo not given)
inactive: Potency [1] | Potency [2] | Potency [3] | Potency [4]

C[C@@H]1O[C@@H](O[C@H]2[C@H](O)[C@@H](C(=O)O)O[C@@H](O[C@H]3CC[C@@]4(C)C(CC[C@]5(C)C4CC=C4C6CC(C)(C)CC[C@]6(C(=O)O)CC[C@]45C)C3(C)C)[C@@H]2O[C@@H]2OC[C@@H](O)[C@H](O)[C@H]2O)[C@H](O)[C@H](O)[C@H]1O (stereo not given in full)
inactive: Potency [1] | activity change, negative = inhibition [2] 1.83% [at 11.6 µM] | activity change, negative = thiol reactive [3] 129% [at 11.5 µM] | activity, negative = inhibition [4] 0.398% [at 11.6 µM]

Nc1nc2c(c(=O)[nH]1)C[C@@H](CCc1ccc(C(=O)N[C@@H](CCC(=O)O)C(=O)O)cc1)CN2
inactive: Potency [1] | Potency [2] | Potency [3] | Potency [4]
